Laboratory results from PubChem BioAssay AID1981 (Southern Research Specialized Biocontainment Screening …, 2009).
Out of some 2,200 compounds screened, about 480 (22%) were called active. No rule for the calls is given here. Not all results are given here. Results with a measured potency or affinity are listed apart.

Experiment: S. Typhimurium GFP fluorescence modified counterscreen for PhoP regulon inhibitor project dose response (AID 1981);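 also: 0% = induced DMSO wells and 100% = uninduced wells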
Conditions: 4 h; series mostly up to 150 µM; inhibition: at the top concentration

| Compound | inhibition |
| --- | --- |
| CCC(Sc1ncccc1C(=O)OC(C)C)C(=O)N1CCOCC1 (centres undefined) | -15.1% (inactive) |
| O=C(CSc1ccc2c(c1)OCCO2)NCCc1ccc(Cl)cc1Cl | -4.24% (inactive) |
| CCOC(=O)/C(=C/C=C/c1ccccc1)NC(=O)c1ccccc1 | -1.59% (inactive) |
| Cc1[nH]c2ccccc2c1/C=N/O | 8.32% (inactive) |
| COc1ccc2[nH]c(S(=O)Cc3ncc(C)c(OC)c3C)nc2c1 (centres undefined) | -29.2% (inactive) |
| Oc1ccc(-c2n[nH]c(=S)n2-c2ccc3c(c2)OCCO3)c(O)c1 | -23.8% (inactive) |
| Cc1ccc(Nc2nc(CSc3nnc(-c4cccnc4)n3-c3ccccc3F)cs2)cc1 | -4.68% (inactive) |
| COc1ccc(OC)c(S(=O)(=O)N(C)CC(=O)N2CCc3ccccc3C2)c1 | 0.16% (inactive) |
| COc1cc(C)nc(Nc2nc(C)c(C(C)=O)s2)n1 | -13.1% (inactive) |
| COC(OC)c1nc(SCC(=O)Nc2cccc(Cl)c2)ncc1C(=O)O | 12.7% (inactive) |
| CCN(CC)c1ccc(/C=N/NC(=S)NCc2ccccc2)c(O)c1 | 7.11% (inactive) |
| C#CCn1cc(/C=N/Nc2nc3ccccc3[nH]2)c2ccccc21 | 29.9% (inactive) |
| C(=C\c1ccccc1)/C=N/Nc1nc2ccccc2[nH]1 | 5.88% (inactive) |
| CN(c1cccc(Cl)c1)S(=O)(=O)c1cccc(C(=O)Nc2nc3ccccc3[nH]2)c1 | 2.87% (inactive) |
| CN1CCN(S(=O)(=O)c2ccc(-c3ccccc3)cc2)CC1 | -2.63% (inactive) |
| COc1ccc(C2=Nc3cccc4cccc(c34)N2)cc1 | 23.4% (inactive) |
| Cc1ccc(CNC(=O)c2cccc(S(C)(=O)=O)c2)cc1 | -12.3% (inactive) |
| COc1ccc(-c2nnc(SCC(=O)NCc3ccco3)o2)cc1 | -15.1% (inactive) |
| Cc1ccc(S(=O)(=O)NCCC(=O)OCn2nnc3ccccc3c2=O)cc1 | -6.39% (inactive) |
| CN1/C(=C/C=N/NC(=O)c2ccc([N+](=O)[O-])cc2)C(C)(C)c2ccccc21 | 14.1% (inactive) |
| CN1/C(=C/C2CC(=O)N(c3cccc4ccccc34)C2=O)C(C)(C)c2ccccc21 (centres undefined) | 33% (inactive) |
| COC(=O)c1cc(C#N)c(Oc2cccc(C)c2C)nc1C | -3.13% (inactive) |
| Cc1c(/C=C/C(=O)c2ccccc2)cnn1C | -23.1% (inactive) |

| Compound | inhibition |
| --- | --- |
| O=C1c2ccccc2C2=Nc3ccccc3SC(c3cccc(F)c3)C12 (centres undefined) | 32.5% (inactive) |
| Cn1c(N)c(C(=O)COC(=O)C2CCCCC2)c(=O)n(C)c1=O | -19.5% (inactive) |
| COc1ccccc1NCCC(=O)OCC(=O)NC1CCCCCC1 | 3.79% (inactive) |
| O=c1c2ccccc2nc(-c2ccco2)n1-c1nccs1 | -7.28% (inactive) |
| CNc1nc(Sc2ccccc2)cc(C(F)(F)F)n1 | -5.48% (inactive) |
| CC(=O)Nc1c(C#N)c(C(C)(C)C)cn1C | -1.78% (inactive) |
| CCOC(=O)c1ccc(N2CCN(c3ccc(F)cc3)CC2)c(NC(=O)Nc2cccc(OC)c2)c1 | -2.83% (inactive) |
| COc1ccccc1-c1c(C#N)c(N)nc2c1CCc1ccccc1-2 | -21.4% (inactive) |
| CCOC(=O)CSc1nc2c(sc(=S)n2-c2ccccc2)c(=O)n1-c1ccc(OC)cc1OC | -4.8% (inactive) |
| CCOC(=O)Cc1ccc2sc(-c3ccccc3)nc2c1 | -0.11% (inactive) |
| Cc1ccc2cc(C(=O)O)c(C)nc2c1 | -3.21% (inactive) |
| N/C(=N\OC(=O)Nc1ccc(Cl)cc1)c1ncc(C(F)(F)F)cc1Cl | -5% (inactive) |
| COc1cccc(C=NCC(C)N=Cc2cccc(OC)c2O)c1O (centres undefined) | 23.7% (inactive) |
| N#C/C(=C\c1ccc(F)c(F)c1)C(=O)NC1CCCCC1 | -10% (inactive) |
| N#CC(C#N)=c1ccc2c(c1)NC1(CCCCC1)N=2 | 8.18% (inactive) |
| CCCCCCCSc1cc(OC)c(CCN(C)C)cc1OC | 15.5% (inactive) |
| CCCCn1nnnc1NCc1cc(OC)c(OC)cc1OC | -11.7% (inactive) |
| COc1ccccc1NS(=O)(=O)c1cc(NC(=S)Nc2cc(C)cc(C)c2)ccc1Cl | -31.4% (inactive) |
| COc1ccc(CCNC(=O)c2ccc(CN3CCOCC3)cc2)cc1 | -9.72% (inactive) |
| CN(C(=S)Nc1ccc(Oc2ccccc2)cc1)c1ccc(O)cc1 | -27.1% (inactive) |
| O=S(=O)(c1ccccc1)N(CC(O)Cn1c2ccccc2c2ccccc21)c1ccccc1 (centres undefined) | -9.4% (inactive) |
| OCCN(CCO)CC(O)Cn1c2ccccc2c2ccccc21 (centres undefined) | -6.19% (inactive) |
| CCOC(=O)C1CCCN(S(=O)(=O)c2ccc(Br)c(OC)c2)C1 (centres undefined) | 2.54% (inactive) |

| Compound | inhibition |
| --- | --- |
| Cc1cc(C)nc(N2CCCC(C(=O)Nc3ccc4nc(C)c(C)nc4c3)C2)n1 (centres undefined) | -12.8% (inactive) |
| Nc1nnc(SCc2ccc3c(c2)OCO3)s1 | -5.33% (inactive) |
| O=C(c1cn(-c2ccccc2)nc1-c1cccnc1)N1CCCCC1 | -8.46% (inactive) |
| Cc1cccc(-n2nc3c(c2NC(=O)c2ccco2)CSC3)c1C | -5.76% (inactive) |
| O=[N+]([O-])c1nn(-c2cccc(Cl)c2)n(O)c1=NCc1cccnc1 | -14.4% (inactive) |
| Cc1nc(N2CCN(c3ccccc3)CC2)nc2c1C(=O)CC(C)C2 (centres undefined) | -11.1% (inactive) |
| Cc1ccccc1NC(=S)NC1CCN(Cc2ccccc2)CC1 | -11.4% (inactive) |
| CCCCC1(CCCC)C(=O)NC(=Nc2cccc(C)c2)NC1=O | 4.62% (inactive) |
| CCn1cc(C(=O)O)c(=O)c2cc(F)c(N3CCN(C(=S)NC(=O)c4ccccc4Cl)CC3)cc21 | 37.6% (inactive) |
| O=C(Cn1cnc2scc(-c3ccccc3)c2c1=O)N1CCOCC1 | -6.78% (inactive) |
| Cc1ccccc1-n1nc(-c2ccc(N)cc2)cc1N | -2.22% (inactive) |
| N#CCOC(=O)c1sccc1-n1cccc1 | -8.78% (inactive) |
| COc1ccc(/C=C(\NC(=O)/C=C/c2ccco2)C(=O)NCCc2nc3ccccc3[nH]2)cc1 | 6.45% (inactive) |
| S=C(NCc1cccnc1)Nc1ccc(Cl)cc1 | 8.22% (inactive) |
| O=[N+]([O-])c1ccc(Sc2nc3ccccc3o2)c([N+](=O)[O-])c1 | 29.7% (inactive) |
| COc1ccc(-c2csc(NCc3ccco3)n2)cc1 | 9.28% (inactive) |
| N#CC1=C(N)SC(N)=C(C#N)C1c1ccc([N+](=O)[O-])cc1 | -7% (inactive) |
| COc1cccc2c(=O)c3c(cnn3C)n(C)c12 | 1.4% (inactive) |
| COc1ccc(-c2cc(C(=O)O)[nH]n2)cc1OC | 6.16% (inactive) |
| Cn1c(-c2ccc(N)cc2)nc2ccccc21 | -15.1% (inactive) |
| CCC(=O)NC1=C(NC(C)c2ccccc2)C(=O)c2ccccc2C1=O (centres undefined) | 2.8% (inactive) |
| COC(=O)c1sc2ccccc2c1-n1cccc1C(=O)C(=O)Nc1ccc(Cl)cc1 | -6.16% (inactive) |
| Cn1c(=O)n(CC(=O)Nc2ccccc2)c2ccccc21 | -5.81% (inactive) |

| Compound | inhibition |
| --- | --- |
| COc1ccc(C(=O)Nc2cc(C)ccc2NC(=O)COc2ccccc2)cc1 | -7.99% (inactive) |
| CCN(Cc1ccccc1)C(=O)CN1C(=S)NC(C)(C)CC1C (centres undefined) | -16.8% (inactive) |
| CCOC(=O)Cn1nnnc1C(C(C)C)N(Cc1cccs1)Cc1cc2cc(C)ccc2[nH]c1=O (centres undefined) | -14.5% (inactive) |
| CCN(CC)C(=O)CP(=O)(c1ccccc1)c1ccccc1 | -24.6% (inactive) |
| Cc1cc(C2=NNC(=NC3CC3)SC2)c(C)n1-c1ccccc1 | -27.7% (inactive) |
| Nc1cc(N)nc(SCC(=O)Nc2ccc3c(c2)OCCCO3)n1 | -1.56% (inactive) |
| COc1ccc(C(=O)N2CCN(C(=O)c3ccco3)CC2)cc1OC | -6.92% (inactive) |
| CCOC(=O)c1sc2nccc(N(C)C)c2c1N=CNOCc1c(F)cccc1Cl | 4.36% (inactive) |
| O=C(CSc1nnc(-c2cccs2)n1-c1ccccc1)NCc1ccc2c(c1)OCO2 | -12.3% (inactive) |
| COc1cccc(-c2nnc(SCC(=O)Nc3ccc(OC)c(OC)c3)n2N)c1 | -7.18% (inactive) |
| CCCc1cc(-c2nc(N)ncc2-c2ccc3c(c2)OCCCO3)c(O)cc1OC | -11.7% (inactive) |
| CCC(CC)C(=O)Nc1cccc(C(=O)N2CCCC2)c1 | 1.33% (inactive) |
| CCOC(=O)c1[nH]c2ccccc2c1NC(=O)NC1CCCCC1 | 0.89% (inactive) |
| CCOC(=O)CCCNC(=O)COC(=O)CCC(=O)c1ccc(F)cc1 | 16.4% (inactive) |
| Cn1c(-c2ccc3nc(N)sc3c2)nc2cc(N)ccc21 | -13.2% (inactive) |
| COc1cc(C=O)ccc1OCCCOc1ccccc1[N+](=O)[O-] | -2.16% (inactive) |
| CCOC(=O)COc1ccccc1/C=C\[N+](=O)[O-] | 20.1% (inactive) |
| COc1ccc([N+](=O)[O-])cc1NC(=O)C(C)OC(=O)c1ccccc1C(=O)c1ccc(Cl)cc1 (centres undefined) | -21.5% (inactive) |
| Cc1ccc(S(=O)(=O)N2CCCC2C(=O)OCc2ccco2)cc1 (centres undefined) | 16% (inactive) |
| Cc1nc2c(C(=O)NCCC(C)C)c[nH]n2c(=O)c1Cc1ccccc1F | 1.09% (inactive) |
| O=C(CCn1nnc(-c2cccs2)n1)NCc1ccccc1Cl | -14.8% (inactive) |
| Cc1ccc(CCNC(=O)C2CCCN(S(=O)(=O)c3c(C)noc3C)C2)cc1 (centres undefined) | 4.87% (inactive) |
| CC(C)Cn1c(-c2ccccc2)nc2ccccc2c1=O | -3.38% (inactive) |

| Compound | inhibition |
| --- | --- |
| COc1ccc(Cl)cc1C(=O)CSc1nc(N)cc(N)n1 | -5.16% (inactive) |
| COc1ccc(-c2c/c(=N\c3nc(-c4ccccc4)c(C)s3)c3ccccc3o2)cc1O | 6.27% (inactive) |
| O=C(N/N=C/c1ccc(F)cc1)c1cc(-c2ccco2)nc2ccccc12 | 3.68% (inactive) |
| Cc1ccccc1OCC(=O)N/N=C/c1ccco1 | -1.78% (inactive) |
| Cc1ccc(NC(=O)CO/N=C(\N)c2nonc2N)cc1 | -2.61% (inactive) |
| COC(=O)c1ccc(NC(=S)Nc2ccc3ccccc3c2)cc1 | 19.2% (inactive) |
| Cn1ccnc1SCC(=O)Nc1sccc1C#N | -14% (inactive) |
| NC1=NC2=C(CCCC2)C2(CCCCC2)S1 | 3.33% (inactive) |
| CCCCn1c(O)c(C(CC)=Nc2ccc3c(c2)CCC3)c(=O)[nH]c1=O | 0.23% (inactive) |
| CC(C)c1ccc(O)c(NC(=O)c2cncc(Br)c2)c1 | -16.4% (inactive) |
| COc1ccccc1N1CCN(c2ccc(-c3ccccc3)nn2)CC1 | 1.73% (inactive) |
| Cc1ccccc1Nc1nnc(SCC(=O)NC2CCCc3ccccc32)s1 (centres undefined) | -4.71% (inactive) |
| Cc1[nH]nc2c1C(c1cc(Br)cs1)C(C#N)=C(N)O2 (centres undefined) | 16.8% (inactive) |
| CCCOc1ccc(Cn2cnc3ccccc32)cc1 | 5.83% (inactive) |
| O=C(OCC1COc2ccccc2O1)c1ccccc1F (centres undefined) | -13.2% (inactive) |
| CN(C)CCOC(=O)Cc1ccc(Cl)cc1 | 7.74% (inactive) |
| CC(=O)N(Cc1ccc(Cl)cc1)c1cnccn1 | -9.06% (inactive) |
| C/C(Nc1ccc(F)cc1)=C(/C#N)C(N)=O | 0.93% (inactive) |
| Cc1ccc2c(c1)cc(CN(Cc1ccc3c(c1)OCO3)C(=O)c1cnccn1)c1nnnn12 | -3.22% (inactive) |
| Cc1nnc(NC(=O)CSc2ncnc3scc(-c4ccccc4)c23)s1 | -16.3% (inactive) |
| O=C(CSc1nnnn1-c1ccccc1)CC(=O)Nc1ccc(Cl)cc1 | 5.16% (inactive) |
| O=C(CSc1nnc2c(Cl)cc(Cl)cn12)NC1CCS(=O)(=O)C1 (centres undefined) | -19.5% (inactive) |
